Screens: PubChem BioAssay, Broad Institute
Only a selection was taken, and hits are over-represented in it overall.
Tg IFNy HTS – T. gondii growth inhibition with IFN-gamma, primary screen, cell-based. Toxoplasma gondii growth in IFN-gamma-treated host cells; stronger effect = lower value. activity change, negative = inhibition, % (test concentration not listed). actives 3.8% (n = 69,000). AID 1259416, 2018; in the data active = activity change below about -70%, passing the limit was not always enough;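 also: host cells are HeLa cells infected with Toxoplasma gondii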
* hit, by the source's call; ! = a repeat was not active.

`CCOC(=O)C(C)NC(=O)c1nc(-c2ccc(C)cc2)n2c1CCCCC2` (stereo not drawn) gave Tg IFNy HTS -105.9*.
For CN1C(=O)c2cc(NC(=O)NCc3ccccc3)ccc2OC[C@@H]2O[C@H](CC(=O)NCC3CCCCC3)CC[C@@H]21 the results were Tg IFNy HTS -87.0*.
`Cc1cc(NC(=O)c2nnn(Cc3nc(-c4cccc(Cl)c4)oc3C)c2C)ccc1Br` gave Tg IFNy HTS 67.4.
`CCN1CCn2cc(CNC(=O)c3cnn(C)c3)nc2C1` gave Tg IFNy HTS 259.7.
For CCOC(=O)c1cnn(-c2nc3ccccc3[nH]2)c1N the results were Tg IFNy HTS 498.9.
COc1ccc(OS(=O)(=O)c2sc3ccc(Cl)cc3c2C)cc1 was read as Tg IFNy HTS -104.0*.
Screening COc1ccc(-n2c(=O)c(C(=O)Nc3ccccc3)c(O)c3cccnc32)cc1 returned Tg IFNy HTS 146.2.
C[C@@H]1CN([C@H](C)CO)C(=O)CCCn2nncc2CO[C@H]1CN(C)Cc1cccc2c1OCCCO2 was read as Tg IFNy HTS -88.0*.
Screening CC12CCC3c4ccc(O)cc4CCC3C1C[C@H](O)[C@@H]2O (stereo partly drawn) returned Tg IFNy HTS 8.2.
Screening Cc1cccc(-c2nc(Cn3nnc(-c4nc(-c5ccccc5Br)no4)c3C)c(C)o2)c1 returned Tg IFNy HTS 3.9.
Screening Cc1noc(C)c1NC(=O)N(C)C[C@H]1Oc2cc(C#CCN(C)C)ccc2S(=O)(=O)N([C@H](C)CO)C[C@@H]1C returned Tg IFNy HTS 50.2.
COc1ccc(-n2c(Cc3ccccc3)nnc2SCC(=O)c2ccccc2)cc1 was read as Tg IFNy HTS -47.4.
For COc1cc(OC)cc(-c2cccc(C(C)N(C)C)c2)c1 (stereo not drawn) the results were Tg IFNy HTS -14.6.
Screening O=C(c1ccccc1F)N1CC2(C1)[C@H](c1ccccc1)[C@@H](CO)N2CC1CCOCC1 returned Tg IFNy HTS 31.9.
`COCC(=O)N1[C@H](C#N)[C@H](c2ccccc2-c2cccc(C)c2)[C@@H]1CO` gave Tg IFNy HTS -44.0.
CC(=O)Nc1ccc(C(=O)N2CCN(C(=O)c3ccco3)CC2)cc1 was read as Tg IFNy HTS -51.9.
For O=C(NCCC1=CCCCC1)c1cc2cc(Cl)ccc2oc1=O the results were Tg IFNy HTS 24.5.
Screening COCCN1C[C@H]2CCCO[C@H]2[C@H](N(C)Cc2ccco2)C1 returned Tg IFNy HTS 87.0.
Screening CCOCC(=O)N1C[C@H]2CCCC(OCc3cccnc3)[C@@H]2C1 (stereo partly drawn) returned Tg IFNy HTS 5.8.
CN(CCn1cccn1)c1nc(-c2cccnc2)nc2c1cnn2C was read as Tg IFNy HTS -40.3.
For CNC(=O)c1cc(=O)n(CC(=O)Nc2cccc(F)c2)c2ccccc12 the results were Tg IFNy HTS 9.8.
O=C1CC(Cn2c(=O)oc3ccccc32)c2cnn(Cc3cccnc3)c2N1 (stereo not drawn) was read as Tg IFNy HTS 6.9.
Cc1nsc(NC(=O)N2CCCC(c3ccc(Cl)cc3)C2)n1 (stereo not drawn) was read as Tg IFNy HTS -48.0.
For CCc1ncc(-c2c(-c3ccccc3)ncn2Cc2ccccc2F)cn1 the results were Tg IFNy HTS 21.4.
CCOc1cccc(C2c3[nH]c4ccccc4c3CCN2C(=O)CCc2ccccc2)c1 (stereo not drawn) was read as Tg IFNy HTS inactive.
For CC1=CC(C)C(COC(=O)NC2CCCCC2)(COC(=O)NC2CCCCC2)C(C)C1 (stereo not drawn) the results were Tg IFNy HTS -100.8*.
Screening C#C[C@]1(O)CCC2C3CCc4cc(OC)ccc4C3CC[C@@]21C (stereo partly drawn) returned Tg IFNy HTS 5.5.
Screening Cc1cccc(CN2C[C@@H]3CN(C(=O)c4cnccn4)C[C@H]3C2=O)n1 returned Tg IFNy HTS -28.9.
`CCN(CC)Cc1ccc2cc(COC(=O)Nc3ccc(C(=O)NO)cc3)ccc2c1` gave Tg IFNy HTS -83.0*.
`COc1ccc(CNC(=O)CSc2nnc(NC(=O)C3CCC3)s2)cc1` gave Tg IFNy HTS -0.7.
COc1ccc(-c2nnc(-c3nc(NCc4ccccc4)c4ccccc4n3)o2)cc1 was read as Tg IFNy HTS -68.5.
`COc1cc(C(=O)OCCCN2CCCN(CCCOC(=O)c3cc(OC)c(OC)c(OC)c3)CC2)cc(OC)c1OC` gave Tg IFNy HTS -7.4.
CC(=O)[C@H]1CC[C@H]2[C@@H]3CCC4=CC(=O)CC[C@]4(C)[C@H]3[C@H](O)C[C@]12C was read as Tg IFNy HTS -5.9.
COCC(=O)N1C[C@@H]2COC[C@@H](Cc3nc(C)no3)[C@H]2C1 was read as Tg IFNy HTS -62.1.
`CCNC(=O)c1ccc(N2CCN(Cc3ccc4c(c3)OCCO4)CC2)nc1` gave Tg IFNy HTS -2.8.
`O=C(NCCc1c[nH]c2ccc(Cl)cc12)c1cccs1` gave Tg IFNy HTS 11.0.
Screening CCNC(=O)c1noc(-c2cc(C(C)C)c(O)cc2O)c1-c1ccc(CN2CCOCC2)cc1 returned Tg IFNy HTS -88.4*.
Screening CN1C(=O)C(c2ccccc2)CC12CCN(Cc1nccs1)CC2 (stereo not drawn) returned Tg IFNy HTS 7.7.
For CCCS(=O)(=O)N1CCC2(CC1)CN(c1ccccn1)CCO2 the results were Tg IFNy HTS 4.4.
C=C(C)COc1cccc(C(=O)N2CCCn3cncc3C2)c1 was read as Tg IFNy HTS 5.3.
CCOC(=O)c1[nH]ncc1-c1ccc(Cl)cc1Cl was read as Tg IFNy HTS -94.5*.
`COc1ccc(OC)c(NC(=O)c2nnn(Cc3nc(-c4cccc(Cl)c4)oc3C)c2C)c1` gave Tg IFNy HTS 54.4.
Screening Cc1ccc(C)c(NC(=O)CSc2ncc(-c3ccc(F)cc3)n2Cc2ccco2)c1 returned Tg IFNy HTS -58.4.
Cn1ncc2c3ccccc3n(CC(=O)N3CCN(c4ncccn4)CC3)c2c1=O was read as Tg IFNy HTS 130.2.
Screening CCc1ccc(C(C(=O)NC2CCCC2)N(Cc2ccccc2)C(=O)c2ccco2)cc1 (stereo not drawn) returned Tg IFNy HTS -40.2.
CCOc1cccc(C2c3[nH]c4ccccc4c3CCN2C(=O)c2cccc(Cl)c2)c1 (stereo not drawn) was read as Tg IFNy HTS -122.5*.
For Cn1ncc(Cl)c1-c1cc(C(=O)N[C@H](CN)Cc2cccc(F)c2)sc1Cl the results were Tg IFNy HTS -85.1*.
Screening Cc1ccc(-c2nc(CNS(=O)(=O)c3ccc(C(C)C)cc3)c(C)o2)cc1 returned Tg IFNy HTS -104.7*.
Screening CC1(C(=O)NCc2ccc(F)cc2F)CCN(C(=O)c2ccccc2F)CC1 returned Tg IFNy HTS -31.5.
`CCn1c(=O)c(-c2nc(-c3cccc(OC)c3)no2)c(O)c2ccccc21` gave Tg IFNy HTS -26.9.
COc1cccc(CN2C[C@@H]3CCN(C(=O)C4CCC4)CC[C@H]3S2(=O)=O)c1 was read as Tg IFNy HTS -90.7*.
Screening CCOC(=O)C1CCN(Cc2cccc(NC(=O)c3cccs3)c2)CC1 returned Tg IFNy HTS -66.7.
`CC(C)C(C)NC(=O)c1ncn2c(C3CCN(Cc4cccnc4)CC3)ccnc12` (stereo not drawn) gave Tg IFNy HTS -27.8.
CC(C)CN1C(=O)N(Cc2ccccn2)C(=O)C12CCN(Cc1ccc(N3CCCC3)cc1)CC2 was read as Tg IFNy HTS 19.2.
For COc1ccc2[nH]c3c(c2c1)CCNC31C(=O)N(C)c2ccccc21 (stereo not drawn) the results were Tg IFNy HTS 310.6.
